Results as given in PubChem BioAssay (EPA / NIEHS).
Calls of active or inactive are those of the source. The calls were made as follows: active = hit-call score of the fitted dose curve at least 0.9, where 1 is the maximum; inactive = score below 0.9.

The compounds below were run on Thrombomodulin, THBD (gene 7056) (assay: BSK_3C_Thrombomodulin: BioMAP Diversity Plus: 3C Assay for Thrombomodulin Biomarker Activity (AID 2283029)). Settings: primary human endothelial cells (HUVEC); actives raise or lower the signal.
Procedure: BSK_3C is a cell-based, multiplexed-readout assay that uses umbilical vein endothelium, a human vascular primary cell, with measurements taken at 24 hours after chemical dosing in a 96-well plate.BSK_3C_Thrombomodulin is an assay component measured in the BSK_3C assay. It measures Thrombomodulin antibody related to regulation of gene expression using ELISA technology.Data from the assay component BSK_3C_Thrombomodulin was analyzed into 1 assay endpoint. This assay endpoint, BSK_3C_Thrombomodulin, was analyzed with bidirectional fitting relative to DMSO as the negative control and baseline of activity. Using a type of binding reporter, gain or loss-of-signal activity can be used to understand changes in the signaling as they relate to the gene THBD. Furthermore, this assay endpoint can be referred to as a primary readout, because this assay has produced multiple assay endpoints where this one serves a signaling function. To generalize the intended target to other relatable targets, this assay endpoint is annotated to the gpcr intended target family, where the subfamily is rhodopsin-like receptor.
The levels of cell surface (or secreted, indicated by the prefix "s") biomarker endpoints were measured by ELISA. Overt cytotoxicity to cells in confluent adherent cultures (all systems other than the BT system) was assessed by measuring total protein levels using sulforhodamine B (SRB) staining in parallel cultures at the time of biomarker measurements, indicated as SRB endpoints. For proliferation assays for adherent cell types, individual cell types are cultured at sub-confluence and relative cell numbers quantified by SRB staining at time points optimized for each system (48 h: 3C and CASM3C systems; 72 h: BT and HDF3CGF systems; 96 h: SAg system). SRB was performed by staining cells with 0.1% SRB after fixation with 10% TCA and reading wells at 560 nm.Viability and proliferation of PBMC (T cells) was quantified by Alamar Blue reduction for the SAg and BT systems. For PBMC viability (referred to as PBMC Cytotoxicity within the assay endpoint names), cells were plated (75,000/well in a 96-well plate) and then chemical samples added for 1 h before addition of activators, SEB and TSST-1 (20 ng/mL final concentration each). Cells were incubated for 90 h. Then, Alamar Blue (20 uL/well) (Invitrogen, Cat DAL1100) was added for 6 h, and the plates were read with a fluorescence microplate reader at 546/580 nm (excitation/emission). For PBMC proliferation, cells were plated and activated as above but incubated for only 16 h prior to addition of Alamar Blue. Plates were read after 6 h.

Structure (SMILES) | AC50 | outcome
O=c1[nH]sc2ccccc12 | 5.42 µM (active) | 
O=C(O)Cn1c(=O)n(Cc2ccc(Br)cc2F)c(=O)c2ccc(Cl)cc21 |  | inactive
Cc1cn([C@H]2C[C@H](N=[N+]=[N-])[C@@H](CO)O2)c(=O)[nH]c1=O |  | inactive
CC(O)CC(C)(C)O (stereo not given) |  | inactive
CCCCCCCCN(C)CCCCCCCC |  | inactive
CC(C)(O)c1ccc(CNC(=O)c2cccnc2Oc2ccc3nonc3c2)cc1 |  | inactive
CC1(C)NC(=O)N(c2ccc([N+](=O)[O-])c(C(F)(F)F)c2)C1=O |  | inactive
Cc1ncc(CO)c(CO)c1O |  | inactive
Cc1cc2c(cc1C(F)(F)F)N(C(=O)Nc1ccc(Oc3cccnc3C)nc1)CC2 | 5.4 µM (active) | 
CCCCOC(=O)c1ccc(O)cc1 |  | inactive
Cc1cc(F)ccc1-c1cc(N2CC[C@@H](O)[C@H]2CO)ncc1N(C)C(=O)C(C)(C)c1cc(C(F)(F)F)cc(C(F)(F)F)c1 |  | inactive
C[C@]12CC[C@@H]3c4ccc(O)cc4CC[C@H]3[C@@H]1CCC2=O |  | inactive
COc1ccc2cc(S(=O)(=O)N[C@H](CC(=O)N[C@H](Cc3ccc(CN4[C@H](C)CCC[C@@H]4C)cc3)C(=O)N(C)C(C)C)c3ccc4c(c3)OCO4)ccc2c1 |  | inactive
Cc1occc1C(=O)Nc1ccc(C(=O)N2CCC(F)(F)/C(=C\C(=O)N3CCC(N4CCCCC4)CC3)c3ccccc32)cc1 |  | inactive
Cc1ccc(C(C)C)cc1 |  | inactive
COc1cc(C(=O)NC2CCN(C)CC2)ccc1Nc1ncc2c(n1)N(C1CCCC1)CC(F)(F)C(=O)N2C |  | inactive
CCN(CC)C(=O)c1cc(S(=O)(=O)Cc2ccccc2)c(N2CCC(c3ccccc3)CC2)cc1N(CC)CCN(C)C | 4.43 µM (active) | 
CN1C(=O)N(c2ccccc2Br)Cc2cnc(Nc3ccc4c(c3)OCC(CO)O4)nc21 (stereo not given) |  | inactive
CC[C@H](NC(=O)c1cc(F)ccc1NS(=O)(=O)c1cccc2cccnc12)c1ccccc1 |  | inactive
CCCC(=O)OCCC(C)C |  | inactive

Structure (SMILES) | AC50 | outcome
CN1C(=O)CC[C@H]1c1cccnc1 |  | inactive
O=C(Nc1ccc(Cl)cc1)Nc1ccc(Cl)c(Cl)c1 |  | inactive
OC12N=C(c3ccccc3)SC1Cc1cc(Cl)ccc12 (stereo not given) |  | inactive
CC[C@@H]1C[C@H](N(Cc2cc(C(F)(F)F)cc(C(F)(F)F)c2)C(C)=O)c2cc(C(F)(F)F)ccc2N1C(=O)OC(C)C |  | inactive
CCCOC(=O)c1cc(O)c(O)c(O)c1 |  | inactive
CC(C)(C)c1cc(/C=C2\SC(N)=NC2=O)cc(C(C)(C)C)c1O |  | inactive
Oc1ccccc1 |  | inactive
CCCCCCCCOc1ccc(C(=O)c2ccccc2)c(O)c1 | 7.71 µM (active) | 
CCCCCCCCCC(=O)O |  | inactive
Cc1cccc2ccccc12 |  | inactive
CCCCCCCCOC(=O)c1cc(O)c(O)c(O)c1 |  | inactive
NCc1cccc(C2CCN(C(=O)c3ccc(C#Cc4ccccc4F)o3)CC2)c1 | 12.7 µM (active) | 
CCCCCCCCCCCCO |  | inactive
Cc1oc2c(NC(=O)c3c(Cl)cccc3Cl)cccc2c1C(C)(C)O | 11.8 µM (active) | 
CCOC(=O)O[C@H](C)OC(=O)c1ccc2c(c1)cc(C(=O)NC1CCN(C(C)C)CC1)n2Cc1cc(-c2ccc(Cl)s2)on1 |  | inactive
OCCO |  | inactive
COCC(C)OCC(C)OCC(C)O (stereo not given) |  | inactive
Clc1ccccc1C(c1ccccc1)(c1ccccc1)n1ccnc1 | 8.39 µM (active) | 
O=C1c2ccccc2C(=O)N1CCc1noc(-c2ccc(CN3CCCCCC3)s2)n1 |  | inactive
COc1cccc([C@H](O)C2CCN(CCc3ccc(F)cc3)CC2)c1OC |  | inactive
